Values joined by “and” are separate entries in the source; they are usually repeats but may differ in a detail not shown here. Identical values can stand only once. Results filed as inconclusive are left out. Where a structure was tested more than once in an assay, its records may differ in their call. Active and inactive are the calls of the source. How the source made its calls, unless noted: active means hit-call score of the fitted dose curve at least 0.9, where 1 is the maximum; inconclusive means response in the unintended direction; inactive means score below 0.9.
Experiments:
[1] = target: Peroxisome proliferator-activated receptor gamma (Homo sapiens) (UniProt P37231); assay: ATG_hPPARg_XSP2: Attagene TRANS-FACTORIAL Multi-Species (XSP2) HepG2 Assay for human Peroxisome Proliferator-activated Receptor gamma (PPARg) (AID 2283829);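 further: actives raise reporter mRNA above DMSO so AC50 reflects PPARg activation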
Summary of the method: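 HepG2 cells transiently transfected with GAL4-UAS reporter units driven by chimeric NR-Gal4 proteins; androgen receptor stimulated with 3 nM 6-alpha-fluorotestosterone and 1.5 nM norgestrel. After 24 h, reporter mRNA quantified by RT-PCR and capillary electrophoresis versus DMSO.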

[2] = target: mouse Peroxisome Proliferator-activated Receptor gamma (PPARg), Pparg (gene 19016) (UniProt P37238); assay: ATG_mPPARg_XSP2: Attagene TRANS-FACTORIAL Multi-Species (XSP2) HepG2 Assay for mouse Peroxisome Proliferator-activated Receptor gamma (PPARg) (AID 2283830);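 further: hits are gains in reporter mRNA above DMSO so AC50 marks activation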
Summary of the method: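 HepG2 cells transiently transfected with GAL4-UAS reporter units for chimeric NR-Gal4 proteins including mouse PPARg, exposed 24 h; medium contained 3 nM 6-alpha-fluorotestosterone and 1.5 nM norgestrel. Reporter mRNA quantified by RT-PCR, HpaI digestion and capillary electrophoresis, vs DMSO.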

[3] = target: Nuclear receptor subfamily 1 group I member 2 (Mus musculus) (UniProt O54915); assay: ATG_mPXR_XSP2: Attagene TRANS-FACTORIAL Multi-Species (XSP1) HepG2 Assay for mouse Pregnane X Receptor (PXR) (AID 2283831)
Summary of the method: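 HepG2 cells transiently transfected with GAL4-UAS reporter units expressing chimeric NR-Gal4 proteins; 24 h compound exposure. Reporter mRNA quantified by RT-PCR and capillary electrophoresis fluorescence; gain of signal fitted against DMSO.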

[4] = target: zebrafish Thyroid Hormone Receptor alpha (TRa), thraa (gene 30670) (UniProt Q98867); assay: ATG_zfTRa_XSP2: Attagene TRANS-FACTORIAL Multi-Species (XSP1) HepG2 Assay for zebrafish Thyroid Hormone Receptor alpha (TRa) (AID 2283832);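 further: actives raise zebrafish TRa-Gal4 reporter transcript above DMSO baseline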
Summary of the method: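 HepG2 cells transiently transfected with multiplexed GAL4-UAS reporter units expressing chimeric NR-Gal4 proteins; 24 h after dosing, reporter mRNA measured by RT-PCR, FAM labelling, HpaI digestion and capillary electrophoresis; gain of signal versus DMSO baseline.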

[5] = tested on: zebrafish Peroxisome Proliferator-activated Receptor gamma (PPARg), gene 557037; assay: ATG_zfPPARg_XSP2: Attagene TRANS-FACTORIAL Multi-Species (XSP2) HepG2 Assay for zebrafish Peroxisome Proliferator-activated Receptor gamma (PPARg) (AID 2283833);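 further: actives increase reporter signal over DMSO so AC50 reflects activation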
Experimental: ATG_XSP2_multi-species_TRANS is a cell-based, multiplexed assay created by modifying the existing Attagene TRANS-FACTORIAL system to include a panel of nuclear receptors from some or all the following species: human (Homo sapiens), mouse (Mus musculus), frog (Xenopus laevis), zebrafish (Danio rerio), chicken (Gallus gallus), and turtle (Chrysemys picta). The ECOTOX-FACTORIAL format uses HepG2, a human liver cell line, with measurements taken at 24 hours after chemical dosing in a 24-well plate. Xsp2 included 3 nM 6-alpha-fluorotestosterone and 1.5 nM norgestrel to stimulate the androgen receptor.ATG_zfPPARg_XSP2 is one of 29 assay components measured or calculated from the ATG_XSP2_multi-species_TRANS assay. It is designed to make measurements of mRNA induction, a form of inducible reporter, as detected with fluorescence intensity signals by Reverse transcription polymerase chain reaction (RT-PCR) and Capillary electrophoresis technology.The assay endpoint ATG_zfPPARg_XSP2 was analyzed in the positive analysis fitting direction relative to DMSO as the negative control and baseline of activity. […] Furthermore, this assay endpoint can be referred to as a primary readout, because this assay has produced multiple assay endpoints where this one serves a reporter gene function. […]

[6] = tested on: turtle Thyroid Hormone Receptor, alpha (TRa), gene 101949057; assay: ATG_trTRa_XSP2: Attagene TRANS-FACTORIAL Multi-Species (XSP1) HepG2 Assay for turtle Thyroid Hormone Receptor, alpha (TRa) (AID 2283834);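 further: hits raise reporter mRNA over the DMSO baseline so AC50 marks activators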
Summary of the method: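 HepG2 cells transiently transfected with GAL4-UAS reporter units for chimeric turtle TRa-Gal4; mRNA measured 24 h after dosing by RT-PCR and capillary electrophoresis fluorescence, gain of signal fitted against DMSO.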

[7] = ATG_M_61_XSP2: Attagene TRANS-FACTORIAL Multi-Species (XSP2) HepG2 Assay for M61 Transcription Factor (Internal Marker) (AID 2283835; active means hit-call score of the fitted dose curve at least 0.9, where 1 is the maximum; inactive means score below 0.9;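 further: reporter mRNA of an internal background marker read by RT-PCR and capillary electrophoresis; active means a rise in signal above the DMSO baseline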)
Summary of the method: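 HepG2 cells transiently transfected with multiple GAL4-UAS reporter units; 3 nM 6-alpha-fluorotestosterone and 1.5 nM norgestrel present to stimulate androgen receptor. After 24 h compound exposure, reporter mRNA measured by RT-PCR and capillary electrophoresis fluorescence, gain-of-signal versus DMSO baseline.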

[8] = target: zebrafish Thyroid Hormone Receptor beta (TRb), thrb (gene 30607) (UniProt Q9PVE4); assay: ATG_zfTRb_XSP2: Attagene TRANS-FACTORIAL Multi-Species (XSP1) HepG2 Assay for zebrafish Thyroid Hormone Receptor beta (TRb) (AID 2283836)
Summary of the method: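 HepG2 cells transiently transfected with multiplexed GAL4-UAS reporter units expressing chimeric NR-Gal4 proteins; read 24 h after dosing. Reporter mRNA quantified by RT-PCR, 6-FAM labelling, HpaI digest and capillary electrophoresis; gain of signal fitted relative to DMSO.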

[9] = ATG_XTT_Cytotoxicity_XSP2: Cytotoxicity Assessment in the Attagene TRANS-FACTORIAL Multi-Species (XSP2) HepG2 Assay (AID 2283837)
Experimental: ATG_XSP2_XTT_Cytotoxicity_multi-species is a cell-based, single-readout assay that uses HepG2, a human liver cell line, with measurements taken at 24 hours after chemical dosing in a 24-well plate.ATG_XTT_Cytotoxicity_XSP2 is an assay component measured from the ATG_XSP2_XTT_Cytotoxicity_multi-species assay. It is designed to make measurements of cell number, a form of viability reporter, as detected with fluorescence intensity signals by XTT cytotoxicity assay technology.Data from the assay component ATG_XTT_Cytotoxicity_XSP2 was analyzed into 1 assay endpoint. This assay endpoint, ATG_XTT_Cytotoxicity_XSP2, was analyzed in the positive analysis fitting direction relative to DMSO as the negative control and baseline of activity. Using a type of viability reporter, loss-of-signal activity can be used to understand changes in the viability. Furthermore, this assay endpoint can be referred to as a primary readout, because the performed assay has only produced 1 assay endpoint. […]
Human liver HepG2 cells are transiently transfected with multiple reporter transcription units (MRTUs) in 6-well plates using FuGene 6 reagent (Roche; 3 ml FuGene/1 mg DNA). […] A major difference between the CIS and TRANS system is that in CIS activities of endogenous TFs are measured, whereas the TRANS assay evaluates changes in activities of exogenous, chimeric NR-Gal4 proteins. […]

[10] = target: human Thyroid hormone Receptor alpha (TRa), THRA (gene 7067) (UniProt P10827); assay: ATG_hTRa_XSP2: Attagene TRANS-FACTORIAL Multi-Species (XSP2) HepG2 Assay for human Thyroid hormone Receptor alpha (TRa) (AID 2283838)
Summary of the method: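 HepG2 cells transiently transfected with multiplexed GAL4-UAS reporter units and exogenous NR-GAL4 chimeras; 24 h chemical exposure with 3 nM 6-alpha-fluorotestosterone and 1.5 nM norgestrel present. Reporter mRNA measured by RT-PCR, FAM labelling, HpaI digestion, capillary electrophoresis; gain-of-signal versus DMSO.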

Measured: AC50

Sequence of Peroxisome proliferator-activated receptor gamma (Homo sapiens) (P37231 whole entry, looked up, the tested form may be a part): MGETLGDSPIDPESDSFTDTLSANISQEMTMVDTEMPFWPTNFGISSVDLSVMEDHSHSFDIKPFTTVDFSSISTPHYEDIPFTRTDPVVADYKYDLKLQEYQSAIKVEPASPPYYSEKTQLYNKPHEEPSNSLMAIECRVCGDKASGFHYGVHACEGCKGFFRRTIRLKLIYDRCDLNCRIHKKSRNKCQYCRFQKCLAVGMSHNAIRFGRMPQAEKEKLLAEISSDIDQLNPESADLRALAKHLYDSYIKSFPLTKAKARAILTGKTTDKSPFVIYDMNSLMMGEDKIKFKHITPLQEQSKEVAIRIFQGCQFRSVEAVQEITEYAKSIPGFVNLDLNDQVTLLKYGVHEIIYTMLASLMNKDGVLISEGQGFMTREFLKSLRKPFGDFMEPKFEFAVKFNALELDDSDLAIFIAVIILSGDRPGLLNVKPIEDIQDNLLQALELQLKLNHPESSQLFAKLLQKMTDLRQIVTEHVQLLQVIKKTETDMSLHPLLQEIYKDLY
Sequence of mouse Peroxisome Proliferator-activated Receptor gamma (PPARg), Pparg (gene 19016) (P37238 whole entry, looked up, the tested form may be a part): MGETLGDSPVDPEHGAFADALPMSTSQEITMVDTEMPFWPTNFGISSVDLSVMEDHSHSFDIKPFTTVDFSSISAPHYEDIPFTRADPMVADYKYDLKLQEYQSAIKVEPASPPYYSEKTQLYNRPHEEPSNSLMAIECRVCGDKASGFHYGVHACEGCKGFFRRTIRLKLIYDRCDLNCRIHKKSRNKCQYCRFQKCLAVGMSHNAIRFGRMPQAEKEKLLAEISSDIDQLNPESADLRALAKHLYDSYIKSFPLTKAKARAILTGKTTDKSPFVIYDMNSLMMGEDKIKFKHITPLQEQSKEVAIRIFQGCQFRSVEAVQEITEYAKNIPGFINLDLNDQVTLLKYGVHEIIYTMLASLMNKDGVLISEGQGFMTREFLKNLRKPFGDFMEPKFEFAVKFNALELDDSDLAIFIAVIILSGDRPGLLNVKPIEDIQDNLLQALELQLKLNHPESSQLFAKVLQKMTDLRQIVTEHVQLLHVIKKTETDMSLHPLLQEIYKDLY
Sequence of zebrafish Thyroid Hormone Receptor alpha (TRa), thraa (gene 30670) (Q98867 whole entry, looked up, the tested form may be a part): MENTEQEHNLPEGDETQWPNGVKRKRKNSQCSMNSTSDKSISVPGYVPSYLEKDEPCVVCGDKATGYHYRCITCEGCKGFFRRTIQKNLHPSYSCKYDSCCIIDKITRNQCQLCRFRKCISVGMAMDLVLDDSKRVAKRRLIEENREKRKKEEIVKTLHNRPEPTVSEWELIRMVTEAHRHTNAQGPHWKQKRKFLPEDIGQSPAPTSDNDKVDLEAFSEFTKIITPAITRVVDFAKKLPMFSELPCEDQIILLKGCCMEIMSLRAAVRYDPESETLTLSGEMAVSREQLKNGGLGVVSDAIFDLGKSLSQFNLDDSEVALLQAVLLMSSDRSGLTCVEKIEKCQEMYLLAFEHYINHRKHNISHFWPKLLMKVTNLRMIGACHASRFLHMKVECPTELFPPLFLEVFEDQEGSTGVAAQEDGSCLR
Sequence of human Thyroid hormone Receptor alpha (TRa), THRA (gene 7067) (P10827 whole entry, looked up, the tested form may be a part): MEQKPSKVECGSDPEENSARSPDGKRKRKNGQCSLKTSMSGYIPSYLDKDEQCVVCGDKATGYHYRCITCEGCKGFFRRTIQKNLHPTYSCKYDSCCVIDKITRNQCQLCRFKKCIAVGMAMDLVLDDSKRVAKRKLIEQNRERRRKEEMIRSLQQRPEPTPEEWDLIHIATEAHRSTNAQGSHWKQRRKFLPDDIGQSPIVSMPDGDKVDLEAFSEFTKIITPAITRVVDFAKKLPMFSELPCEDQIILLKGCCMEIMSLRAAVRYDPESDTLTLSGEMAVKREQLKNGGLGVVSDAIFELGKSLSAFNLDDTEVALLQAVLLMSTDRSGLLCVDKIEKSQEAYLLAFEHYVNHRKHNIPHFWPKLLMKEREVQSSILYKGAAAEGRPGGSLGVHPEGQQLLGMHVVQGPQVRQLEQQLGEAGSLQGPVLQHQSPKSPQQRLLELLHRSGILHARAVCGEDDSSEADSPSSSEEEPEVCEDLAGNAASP
Sequence of Nuclear receptor subfamily 1 group I member 2 (Mus musculus) (O54915 whole entry, looked up, the tested form may be a part): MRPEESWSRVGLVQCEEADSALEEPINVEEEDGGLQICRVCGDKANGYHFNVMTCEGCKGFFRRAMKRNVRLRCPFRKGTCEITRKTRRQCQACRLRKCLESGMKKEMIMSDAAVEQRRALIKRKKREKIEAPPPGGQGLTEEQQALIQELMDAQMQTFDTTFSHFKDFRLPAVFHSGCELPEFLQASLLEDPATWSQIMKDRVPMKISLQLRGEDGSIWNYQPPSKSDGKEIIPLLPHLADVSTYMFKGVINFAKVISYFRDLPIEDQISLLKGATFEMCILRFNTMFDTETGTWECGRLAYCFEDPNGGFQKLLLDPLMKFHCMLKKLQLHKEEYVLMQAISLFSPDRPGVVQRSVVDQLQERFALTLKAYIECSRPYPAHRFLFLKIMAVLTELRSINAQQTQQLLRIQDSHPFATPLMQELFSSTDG
Sequence of zebrafish Thyroid Hormone Receptor beta (TRb), thrb (gene 30607) (Q9PVE4 whole entry, looked up, the tested form may be a part): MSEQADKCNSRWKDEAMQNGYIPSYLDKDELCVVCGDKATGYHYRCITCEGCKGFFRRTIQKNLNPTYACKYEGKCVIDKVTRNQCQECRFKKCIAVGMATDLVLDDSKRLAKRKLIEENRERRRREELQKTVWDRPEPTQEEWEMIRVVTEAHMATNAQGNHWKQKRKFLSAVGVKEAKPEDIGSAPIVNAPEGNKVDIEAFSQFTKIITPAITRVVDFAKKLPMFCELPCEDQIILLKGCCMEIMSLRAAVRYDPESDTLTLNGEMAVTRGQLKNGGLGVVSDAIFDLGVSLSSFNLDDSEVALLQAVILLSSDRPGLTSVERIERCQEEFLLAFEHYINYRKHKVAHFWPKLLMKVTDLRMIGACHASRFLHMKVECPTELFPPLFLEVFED

COC(=O)c1c(C)cc(O)c(C)c1O
inactive: [2] | [4] | [5] | [6] | [7] | [8] | [9] | [10]
active: [1] 100 µM and 66.6 µM | [2] 64.5 µM | [3] 10.7 µM and 27.3 µM

O=C(c1ccc(O)cc1)c1ccc(O)cc1O
inactive: [1] | [2] | [4] | [7] | [8] | [10]

— PubChem BioAssay (EPA / NIEHS)
